# Bioassay records as filed in PubChem.
# In the library only some 1.9% were active in any assay of this set; here they are far more common.
# ATG4B inh – blocks human ATG4B protease cleavage of LC3 substrate | AID 504462 | inhibition, % at 8.33 µM | ATG4B cleavage of LC3-PLA2, NBD-HPC fluorescence, 1 h | Q9Y4P1 | actives 0.51% (n = 340,000); in the data active = inhibition above about 40%
# Cardio protect – modulators protecting cardiomyocytes from myocardial damage; H9c2 cardiomyocytes, H2O2 injury protection, ATPLite, 2 h; protection from H2O2 cell death, % at 20 µM; actives 0.63% (n = 360,000);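 active = compounds giving at least 50% protection of heart cells from peroxide-induced death in the single-dose screen, raw or plate-pattern-corrected value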;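 note: 0% = DMSO wells with peroxide and 100% = DMSO wells without peroxide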
# PP5 inh – inhibitors of human protein phosphatase 5 (PP5); P53041; purified PP5c, OMFP substrate fluorescence; inhibition, % at 6.7 µM; actives 0.18% (n = 320,000);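 active = inhibition above the campaign's mean inhibition across all tested compounds plus 3 SD, cut at about 9.5% in these data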;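 note: 0% = DMSO only and 100% = 100 µM cantharidin control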
# PP1 counter – counter-screen for PP5 inhibitors: inhibitors of human PP1-alpha; actives 0.9% (n = 320,000); P62136; inhibition, % at 6.7 µM; purified PP1alpha, OMFP fluorescence;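 active = inhibition above the mean inhibition of all tested compounds plus 3 SD, computed separately for each screening campaign, cut at about 15% in these data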
# Target sequence (P62136 whole entry, looked up): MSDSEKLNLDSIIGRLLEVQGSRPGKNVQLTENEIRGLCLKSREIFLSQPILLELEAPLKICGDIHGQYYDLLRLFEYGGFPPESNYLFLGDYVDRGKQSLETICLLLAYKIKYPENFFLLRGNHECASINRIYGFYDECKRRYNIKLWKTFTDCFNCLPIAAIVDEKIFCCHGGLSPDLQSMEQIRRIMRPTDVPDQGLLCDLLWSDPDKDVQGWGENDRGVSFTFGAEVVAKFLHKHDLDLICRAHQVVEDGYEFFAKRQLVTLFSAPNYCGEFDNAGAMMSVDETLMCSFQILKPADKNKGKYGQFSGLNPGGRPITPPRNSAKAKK
# Starred values were filed as active, the others as inactive; · = not tested or not shown.
SMILES,ATG4B inh,Cardio protect,PP5 inh,PP1 counter
O=C(Nc1cccc(Cl)c1)c1nc[nH]c1C(=O)N1CCN(c2ccccc2)CC1,-2.0,-7.2,0.5,-9.0
Cc1cc(C)c2ccc(N)nc2c1O,-6.3,60.3*,2.2,-5.8
COc1ccc(CNC(=O)C(c2ccc(C)cc2)N(Cc2cccs2)C(=O)c2ccc3c(c2)OCCO3)cc1 (centres undefined),0.6,61.2*,1.7,6.6
COc1cc(/C=C(\C#N)c2nc3ccc(C)cc3[nH]2)c([N+](=O)[O-])cc1OC,-17.1,84.8*,1.2,-1.2
Cn1c(=O)c2c(nc(NCc3ccc4c(c3)OCO4)n2C)n(C)c1=O,-7.8,52.6*,-0.7,0.2
Cc1ccc2nc(N3CCN(C(=O)c4ccc(F)cc4)CC3)c(C#N)cc2c1,5.2,6.1,3.1,7.4
Cn1c(=O)c2cc(NC(=S)NC3CC3)ccc2n1C/C=C/c1ccccc1,·,-0.8,·,·
Cc1cc2c(s1)c1cnn(-c3ccccc3)c(=O)c1n2C,-0.3,0.9,·,·
Cc1c(C(=O)N/N=C/c2c(O)ccc3ccccc23)nnn1-c1nonc1N,-5.1,59.6*,0.1,-0.1
COc1ccc(CN(C)CC(=O)Nc2ccccc2C(=O)NC2CC2)cc1OC,-14.3,3.3,-1.6,-0.8
O=C(Nc1ccc(-c2noc(-c3cccs3)n2)cc1)c1cccnc1,-7.7,63.8*,7.0,1.6
OC1CCN(c2c3c(nc4cc(-c5cccc(F)c5)nn24)CCCC3)CC1,-16.4,59.3*,3.6,6.6
C=CCOc1ccc(C2C(C(=O)c3ccc(C)o3)=C(O)C(=O)N2Cc2cccnc2)cc1 (centres undefined),3.3,-4.5,1.8,23.4*
Cc1ccc2nc(-c3cccc(-c4cccc(Cl)c4)c3)c(NCc3ccccc3)n2c1,13.1,-14.2,5.4,15.8*
CC(C)(C)NC(=O)COC(=O)c1c2c(nc3ccccc13)CCC2,0.3,50.3*,-1.3,0.1
O=C(NN=Cc1ccc(O)cc1)C(=O)NN=Cc1ccc(O)cc1,-5.5,3.7,·,·
O=C(CCC(=O)N/N=C/c1cc(Cl)cc(Cl)c1O)NCc1ccccc1,-2.5,51.8*,1.8,-1.2
Cc1ccc(S(=O)(=O)NCC(=O)OC(C)C(=O)NC2CCCCC2C)cc1C (centres undefined),5.3,-2.2,·,·
O=C(CN(Cc1ccc(Cl)cc1)C(=O)c1csnn1)NCc1ccc(F)cc1,4.5,-3.9,2.1,6.2
CCOc1ccc(NC(=O)Nc2ccc3nsnc3c2)cc1,-5.8,-19.6,3.3,-2.5
CCOc1ccc(/C(O)=C2/C(=O)C(=O)N(c3ccccn3)C2c2ccc(Cl)cc2)c(C)c1 (centres undefined),-7.7,1.3,·,·
Cc1cc(C(=O)COc2ccccc2C(N)=O)c(C)n1C,4.6,52.2*,-0.8,-5.6
O=C(N/N=C/c1cn(-c2ccccc2)nc1-c1cccnc1)c1ccccc1,-7.5,60.6*,0.1,-0.8
Cc1ccc(NC(=O)Cn2cc([N+](=O)[O-])nc2C)cc1C,4.2,-1.7,0.8,2.5
Oc1cccc(/C=C/c2ccc3cccc(O)c3n2)c1,-8.7,-5.3,2.1,13.5
SMILES,ATG4B inh,Cardio protect,PP5 inh,PP1 counter
CC(OC(=O)Cn1[nH]c(=O)c2ccccc2c1=O)C(=O)Nc1ccc(F)cc1Cl (centres undefined),-0.5,67.0*,1.7,-4.2
COCCn1nnnc1C(C(C)C)N(Cc1ccccc1)Cc1cc2cc(OC)ccc2[nH]c1=O (centres undefined),-22.0,41.7,·,·
Cc1cc2c(cc1S(=O)(=O)CCC(=O)N(C)Cc1ccccc1)OCC(=O)N2,-0.9,1.9,-1.5,4.6
O=C(CSc1nc2ccc(Nc3nc(N4CCOCC4)nc(N4CCOCC4)n3)cc2s1)N1CCOCC1,-18.0,47.9,1.1,-4.5
Cc1ccc(/C=C2\SC(=S)N(/N=C/c3cc([N+](=O)[O-])ccc3O)C2=O)o1,46.6*,9.7,-1.0,6.1
O=C(c1ccco1)N1CCN(S(=O)(=O)c2ccc(F)cc2)CC1,-16.8,10.4,-0.8,-1.8
CC(C)(C)c1ccc(C(O)c2ncc(-c3ccccc3F)[nH]2)cc1 (centres undefined),·,-10.7,·,·
O=C(/C=C\c1cn(-c2ccccc2)nc1-c1ccc2c(c1)OCCO2)N1CCOCC1,-21.6,60.2*,3.1,-1.0
CC(NC(=O)c1cccc(S(=O)(=O)N2CCN(Cc3ccccc3)CC2)c1)c1ccc(Cl)cc1 (centres undefined),-10.2,-4.5,·,·
O=c1[nH]nc(-c2cccs2)c2ccccc12,-3.3,69.5*,1.6,-1.3
CCCNC(=O)c1ccc(N2CCC3(CC2)CC(c2ccccc2)=NO3)c(NC(=O)c2ccco2)c1,1.7,89.8*,1.8,12.9
O=C(Cn1[nH]c(=O)c2ccccc2c1=O)OCC(=O)c1ccc(Br)cc1,-2.0,10.0,-0.3,-5.9
Cc1ccc(C)c(-c2nnc(NC(=O)CCS(=O)(=O)c3ccccc3)o2)c1,7.9,23.1,0.0,4.3
COC(=O)c1c(C(=O)OC)c2c(-c3ccccc3)cc3cccc1n32,·,19.0,·,·
CC(Sc1nc2ccccc2c(=O)n1C)C(=O)Nc1ccc2c(c1)OCCO2 (centres undefined),1.4,-25.3,0.1,-2.6
C=CCn1c(COc2ccccc2)nnc1SCC(=O)N/N=C/c1cc(Cl)ccc1O,8.7,85.6*,1.7,-2.7
COC(=O)c1ccc(C(C(=O)NCc2ccccc2)N(Cc2cccs2)C(=O)c2cnccn2)cc1 (centres undefined),1.7,76.3*,-0.2,-0.1
Cc1onc(-c2ccccc2)c1C(=O)NC(C)CCc1ccccc1 (centres undefined),-8.6,-1.5,1.1,2.3
COCCNC(=O)c1ccc2c(c1)ncn2-c1cccc(C)c1,-2.2,1.5,0.5,-2.9
O=C(Nc1ccc(F)c(F)c1)C1=COCCO1,1.6,7.2,0.1,-5.4
CCN(c1ccc(NC(=O)COC(=O)c2ccc([N+](=O)[O-])o2)cc1)C(C)C,0.2,60.9*,0.2,-0.2
COc1ccc(OC)c(N(CC(=O)NN=C2CCN(C)CC2)S(=O)(=O)c2ccccc2)c1,2.1,-7.2,1.6,3.9
O=C(Nc1ccc(F)cc1)Nc1nnc(Cc2ccccc2)s1,2.5,-13.1,0.2,16.6*
COc1ccc(/C=C/c2ccc3cccc(O)c3n2)c(OC)c1OC,5.8,41.8,5.0,12.1
C#CCOCCOCCOCCNc1nc(N2CCN(C(=O)C(Cc3cc4ccccc4[nH]3)n3cc(C(N)C(C)CC)nn3)CC2)nc(N2CCN(C(=O)C(Cc3cc4ccccc4[nH]3)n3cc(C(N)C(C)CC)nn3)CC2)n1 (centres undefined),-4.7,-0.8,3.7,27.2*
CC(C)(C)NC(=O)CSc1nc2ccc(NC(=O)CSc3nnnn3Cc3ccccc3)cc2s1,-17.7,-28.8,5.6,15.8*
N/C(=N\NC(=O)c1sccc1OCc1ccc(Cl)cc1Cl)c1ccccn1,-10.2,54.8*,2.8,7.9
